# Compound activity (PubChem BioAssay)
# p53 reactivator – mutant p53 re-activation in reporter cells; 320,000 tested, 0.063% active; H1299 p53-A138V BP100-luciferase reporter, luminescence, 24 h; Potency, µM (titrated, usually from 92.2 µM), for the others: at the top dose activity change, positive = activation, most hits filed as activators; AID 504706; further: potency means the concentration at half of the fitted maximal effect; % of control where 0% means no effect; nearly all actives have a fitted effect of over 45% in size
#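 p53-null H1299 cells stably carrying temperature-sensitive p53-A138V and a BP100-luciferase reporter were pinned with compounds (4-point, 1:5 series) and held 24 hrs at 37 deg C. Luminescence was read 10 min after detection reagent.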
# CCT chaperon mod – cytosolic chaperonin activity modulation; purified chaperonin ATPase assay, HTRF ADP detection, 30 min; activity change, % (concentration not given with the values), hits read low; 360,000 tested, 0.3% active; AID 651819; in the data active means activity change below about -30%; further: on the % scale 0 is the no-effect control and ±100 the full control effect
#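 TRiC at 40 or 20 nM final (batch-dependent) in 30 mM Tris pH 7.4, 100 mM KCl, 5 mM MgCl2, 1 mM DTT, with compound at single 76 uM and 10 uM ATP, 30 min at 37 deg C. ADP detected by HTRF Transcreener, 665/615 ratio.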
# PINK1 modulator – changes PINK1 expression | PINK1 immunofluorescence, high-content cytometry, 24 h | Potency, µM (highest dose often 76.6 µM), for the others: at the highest dose activation (PINK1 increase), usual class: activators | 410,000 tested, 0.2% active | AID 624263; active means well fitted activation curve with a large enough effect; inconclusive means small, poorly fitted or top-dose-only effect; cell line not stated here; further: potency means the concentration at half of the fitted maximal effect; % of control where 0% means no effect; nearly all actives have a fitted effect of over 65% in size
#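 Readout is PINK1 immunofluorescence, quantified alongside mitochondrial, cell and nuclear markers by laser-scanning microplate cytometry. Cells from a stable line were exposed to compound titrations (5 concentrations) for 24 hours, with CCCP controls.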
# ALOX12 inh – blocks human arachidonate 12S-lipoxygenase; Potency, µM (top dose mostly 108 µM), inactives show at the top dose activity change, negative = inhibition, usual class: inhibitors; 580,000 tested, 1.1% active; AID 1671190; purified 12hLO, xylenol orange hydroperoxide absorbance; further: potency means the concentration at half of the fitted maximal effect; on the % scale 0 is the no-effect control and ±100 the full control effect
#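 Hydroperoxide product was detected by ferrous iron/xylenol orange as the 573 to 405 nm absorbance ratio. Arachidonic acid at 40 uM (final) was turned over for 30 min at room temperature by 150 nM human 12hLO, pH 7.0 Hepes buffer, after 15 min compound preincubation.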
# MmCpn inh – M. maripaludis TRiC chaperonin inhibition; purified Mm-Cpn ATPase, ADP Transcreener TR-FRET; Potency, µM (titrated, usually from 76.9 µM), inactives show top-dose activity, negative = inhibition, usual class: inhibitors; 330,000 tested, 0.031% active; AID 504842; further: potency means the concentration at half of the fitted maximal effect; on the % scale 0 is the no-effect control and ±100 the full control effect; nearly all actives have a fitted effect of over 80% in size
#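 Reaction buffer contained 30 mM Tris pH 7.4, 100 mM KCl, 5 mM MgCl2 and 1 mM DTT. Mm-CPN (25 nM final) hydrolysed 10 uM ATP over 30 min at 37°C; ADP was read by HTRF.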
# ASM inhibitor – inhibitors of human secretory acid sphingomyelinase; P17405; placental ASM, HMU-PC fluorogenic substrate, 60 min; Potency, µM (highest dose often 57.5 µM), for the others: top-dose activity change, negative = inhibition, actives largely listed as inhibitors; 340,000 tested, 0.006% active; further: potency means the concentration at half of the fitted maximal effect
# Target sequence (P17405 47-631 limits assumed): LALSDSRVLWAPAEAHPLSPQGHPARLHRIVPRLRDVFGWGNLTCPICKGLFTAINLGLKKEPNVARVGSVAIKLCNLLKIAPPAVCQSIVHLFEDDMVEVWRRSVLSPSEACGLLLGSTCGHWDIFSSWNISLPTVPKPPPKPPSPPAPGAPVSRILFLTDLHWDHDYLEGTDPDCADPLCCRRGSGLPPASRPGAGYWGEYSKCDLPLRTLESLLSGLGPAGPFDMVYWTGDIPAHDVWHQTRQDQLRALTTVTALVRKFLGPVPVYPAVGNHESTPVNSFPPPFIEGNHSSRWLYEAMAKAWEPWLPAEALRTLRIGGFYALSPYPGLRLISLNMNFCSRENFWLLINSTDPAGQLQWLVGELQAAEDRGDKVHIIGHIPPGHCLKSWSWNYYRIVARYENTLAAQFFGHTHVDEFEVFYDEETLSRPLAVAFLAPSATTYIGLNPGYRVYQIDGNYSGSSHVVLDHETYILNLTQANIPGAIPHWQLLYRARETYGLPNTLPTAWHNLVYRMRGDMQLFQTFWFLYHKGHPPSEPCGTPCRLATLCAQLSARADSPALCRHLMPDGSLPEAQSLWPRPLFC
#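 Fluorescence read-out (Ex 386 nm, Em 447 nm) after stopping the reaction at pH 10. Enzyme: ASM from human placenta; substrate HMU-PC0, 9 uM final; 60 min, 37 °C. Compound preincubation 10 min, ambient temperature.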
# Starred values were filed as active, the others as inactive; i = inactive; ? = inconclusive; · = no result given; ! = not active in a repeat; [ ] = dose if it differs, or a comment. In the library only some 1.4% were active in any assay of this set; here they are far more common. Unless noted, the call rests on the fitted dose curve; in most records, active means well fitted curve in the direction sought with a large enough effect; inconclusive means small, poorly fitted or top-dose-only effect, or another doubt; inactive means no such curve, though single readings can be large; an effect the other way counts as inactive or inconclusive.
SMILES,p53 reactivator,CCT chaperon mod,PINK1 modulator,ALOX12 inh,MmCpn inh,ASM inhibitor
O=c1oc2ccc(Br)cc2cc1S(=O)(=O)N1CCCCCC1,·,·,·,21%,·,·
O=C(NCCc1noc(-c2ccncc2)n1)c1ccccc1F,·,·,·,28µM*,·,·
COc1cc(-c2nc3c4ccccc4nc(=S)n3[nH]2)cc(OC)c1OC,21%,-37*,5%,?,1%,0%
CCNC(=O)CCn1nc(-c2ccccc2)c2ccccc2c1=O,·,·,·,-25%,·,·
O=C(Cc1ccccc1)N/N=C/c1ccc(-c2ccc([N+](=O)[O-])cc2)o1,-11%,-2,7.9µM*,-3%,0%,1%
COc1ccc(C(=O)/C=C/c2ccc(F)c(F)c2)cc1CC(=O)O,·,·,·,-28%,·,·
COCCNc1nc2cc(-c3ccc(F)cc3)sc2c(=O)n1C,·,1,0%,31%,·,·
COc1ccc(N/C=C\C(=O)c2ccc(C)cc2)cc1OC,-1%,-1,9%,-18%,5%,-1%
c1cncc(-c2cc(-n3ccnc3)ncn2)c1,·,·,-1%,45µM*,·,·
CN(C)C(CNC(=O)c1cc(S(=O)(=O)N(C)c2ccc(F)cc2)ccc1Cl)c1ccco1 (centres undefined),7%,0,-1%,0%,-6%,7%
Cc1cccc(C)c1OCC(=O)Nc1ccccc1C(F)(F)F,1%,-38*,9%,-1%,1%,-4%
O=C(c1ccccc1)N1CCN(C(=O)c2[nH]c3ccccc3c2Cl)CC1,·,·,·,7%,·,·
C=CCNC(=S)Nc1cccc(Cl)c1,·,·,·,-30%,·,·
CC(C)(C)NC(=O)COc1ncnc2ccc(Br)cc12,·,·,·,13%,·,·
CC1CCCCN1C(C)CNC(=S)NCc1ccc(F)cc1 (centres undefined),·,·,·,51%,·,·
COc1ccc(-n2sc3ccccc3c2=O)cc1,·,-1,-1%,?,·,·
c1csc(CNc2nc(-c3ccoc3)nc3ccccc23)c1,·,·,0%,10µM*,·,·
CCOC(=O)C(NC(=O)C1CC1c1cccc(C)c1)C(=O)OCC (centres undefined),·,·,·,4%,·,·
CCOC(=O)CSC1=Nc2ccccc2C2=NC(CC(=O)NCc3ccccc3)C(=O)N12 (centres undefined),1%,-3,-3%,10µM*,-1%,36%
Cc1csc(NC(=O)CSc2nnc(-c3ccoc3C)o2)n1,?,-2,-1%,0%,1%,4%
O=C(CCSC1CCc2ccccc2NC1=O)Nc1ccc2c(c1)OCCO2 (centres undefined),·,·,·,5%,·,·
CC(=O)Nc1ccc(CC(=O)Nc2cccc3cccnc23)cc1,·,·,·,21%,·,·
COc1ccc(-c2cn3ccc4ccccc4c3n2)cc1,28µM*,-4,1%,25%,-4%,0%
CN1CCN(c2nc3ccccc3nc2C(C#N)S(=O)(=O)c2ccccc2)CC1 (centres undefined),-4%,-17,0%,44%,-1%,6%
Cc1ccc(N/N=C/C=C/c2ccccc2[N+](=O)[O-])c(C)c1,·,·,·,16µM*,·,·
SMILES,p53 reactivator,CCT chaperon mod,PINK1 modulator,ALOX12 inh,MmCpn inh,ASM inhibitor
O=C(c1cccc(Br)c1)N1CCCc2ccccc21,18%,1,7%,0%,0%,4%
O=C(NCC1(c2ccccc2)CC1)c1cccc(S(=O)(=O)N2CCOCC2)c1,·,·,·,0%,·,·
Cc1ccc(-n2nc3c(c2NC(=O)c2ccc(Br)o2)CSC3)c(C)c1,3%,-5,3%[38.3 µM],8.9µM*,-9%,1%
Cc1ccc(-c2nc3cc(NC(=O)c4cc(Br)ccc4Cl)ccc3o2)cc1,·,·,11%,40µM*,·,·
COc1ccc(Cl)cc1NC(=O)C(CC(C)C)N1Cc2ccccc2C1=O (centres undefined),·,·,·,2%,·,·
CN1CCN(Cc2c(O)ccc3cc(Br)ccc23)CC1,-2%,1,0%,5.6µM*,0%,3%
Cc1ccc(-c2nn(-c3ccccc3)cc2C=C2C(=O)CC(C)(C)CC2=O)cc1,-3%,-6,-1%,7.9µM*,-5%,-9%
COc1ccc(-c2csc(NC(=O)CS(=O)(=O)c3ccccc3)n2)c(OC)c1,·,1,1%,-2%,·,·
O=C1N(c2ccccc2)c2ccccc2C1(Cc1ccncc1)Cc1ccncc1,·,2,0%,24µM*!,-1%,-5%
O=C(NCc1ccccc1)C(c1ccc(C(F)(F)F)cc1)n1c(=O)c(-c2ccco2)nc2ccccc21 (centres undefined),·,·,·,5µM*,·,·
CCOc1cc(/C=C2/C(=O)ON=C2C)ccc1OCc1ccccc1,2%,-2,0%,?,2%,-1%
O=C(/C=C/c1ccco1)OCC(=O)C12CC3CC(CC(C3)C1)C2,·,·,·,40µM*,·,·
CN(CC(=O)Nc1ccc(Cl)c(C(F)(F)F)c1)Cc1cc(F)cc2c1OCOC2,·,·,·,19%,·,·
COc1cccc(-c2cncnc2NCc2ccc(OC)cc2OC)c1,·,·,7%,13µM*,·,·
CC(CC(=O)NCc1ccc(F)cc1)S(=O)(=O)c1ccc2c(c1)CCN2C(=O)C1CC1 (centres undefined),·,·,·,2%,·,·
O=C(NC(=S)NCc1ccccc1)c1ccc(Br)cc1,·,1,1%,-104%,·,-4%
CCNc1c(NC(=O)Nc2ccc(OC)c(OC)c2)c(=O)oc2ccccc12,·,·,·,2%,·,·
Cc1ccccc1-c1nc2ccccc2c(=O)n1/N=C/c1ccccc1[N+](=O)[O-],-24%,-2,-1%,32µM*,3%,-2%
CCOC(=O)c1cc2ccc3ccccc3c2s1,25µM*,0,3%,-23%,-14%,-11%
CCN(CC)CCn1c2ccccc2c2n[nH]c(=S)nc21,·,3,1%,32µM*,0%,-1%
CCCCOc1ccc(C2C3CN(C(=O)OCC)CC=C3C(C#N)=C(N)C2(C#N)C#N)cc1OC (centres undefined),-7%,0,20%[38.3 µM],?,1%,11%
Cc1[nH]c(=S)sc1Cc1cccc(C(F)(F)F)c1,·,·,·,25µM*,·,·
Cc1ccc(Cl)cc1N1CCN(CC(O)COCc2ccco2)CC1 (centres undefined),-7%,-1,9%,10µM*,-2%,2%
CCC(Sc1nc(C)cc(C)n1)C(=O)NC1=NN=C(c2ccc(C)cc2)CS1 (centres undefined),-7%,0,14µM*,?,1%,-7%
Cc1nc(SCc2nc3cc(Cl)c(F)cc3[nH]2)c2oc3ccccc3c2n1,-4%,·,14µM*,3%,0%,-17%
C=CCOc1c(Cl)cc(CNc2ccc(N(C)C)cc2)cc1OC,0%,-9,?,?,16µM*,21%
CCCc1nnc(NC(=O)c2cc(=O)c3cc(CC)ccc3o2)s1,·,·,·,-6%,·,·
COc1cc(/C=N/N(C)c2ccccc2)cc(Cl)c1O,12%,2,-1%,16µM*,-4%,?
